High-throughput results as filed in PubChem BioAssay.
Most compounds without a hit are left out; they make up all but 3.6% or so of the library.
mHTT-CaM PPI inh – mutant huntingtin-calmodulin interaction inhibitors – biochemical, AlphaScreen, primary screen; P42858; AlphaScreen His-mHTT/GST-CaM binding, luminescence; inhibition, % at 15 µM; 190,000 compounds, 3.6% hits; AID 1671202, 2021;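 further: 0% = both proteins with DMSO and 100% = one protein alone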
Pf apPOL block – Pf-apPOL inhibitors, biochemical, fluorescence; Plasmodium falciparum apicoplast DNA polymerase (apPOL); 210,000 compounds, 0.25% hits; Recombinant Pf-apPOL, molecular beacon fluorescence, 1.5 h; AID 1794808, 2022; inhibition, % at 10 µM
Numbers without * were called inactive; ! = not active in a repeat. No stated cut-off is given here; in the data, active means inhibition above about 50%; inactive means the rest.

Screening Oc1c(F)cccc1C=Nc1ccc2oc(-c3ccccc3)nc2c1 returned mHTT-CaM PPI inh 11.0 and Pf apPOL block 2.6.
COc1ccc(OC)c(NC(=O)C2c3ccccc3C(=O)N3CCc4ccccc4C23)c1 (configuration not stated) was read as mHTT-CaM PPI inh 16.0 and Pf apPOL block -6.6.
COCCN=C1Nc2ccccc2NC12CCCN(C(=O)c1ccc(C)c(F)c1)C2 (configuration not stated) was read as mHTT-CaM PPI inh 48.0 and Pf apPOL block -3.0.
Screening CSc1ccccc1C(=O)N1CCN(c2c(C)nn(C3CCS(=O)(=O)C3)c2C)CC1 (configuration not stated) returned mHTT-CaM PPI inh -2.3 and Pf apPOL block -0.7.
For O=C(c1ccc(N2CCCC2)nn1)N1CCN(c2ncccn2)CC1 the results were mHTT-CaM PPI inh -8.6 and Pf apPOL block -3.0.
`CCOc1ccc(/C=C2/N=C(c3ccccc3C)OC2=O)cc1OCC` gave mHTT-CaM PPI inh 8.0 and Pf apPOL block -3.9.
For O=C(NC1CC1)c1cccc(-c2nc(-c3ccccc3)no2)c1 the results were mHTT-CaM PPI inh -4.0 and Pf apPOL block 0.7.
`COc1cccc(C2C3=C(CC(C)(C)CC3=O)NC3=C2C(=O)c2ccccc23)c1` (configuration not stated) gave mHTT-CaM PPI inh 58.0* and Pf apPOL block 0.9.
Screening COc1ccccc1NCc1ccc([N+](=O)[O-])s1 returned mHTT-CaM PPI inh 31.4 and Pf apPOL block 10.6.
Screening COc1ccc(C=C2Oc3c(ccc4c3CN(Cc3ccccn3)CO4)C2=O)cc1OC returned mHTT-CaM PPI inh -1.4 and Pf apPOL block -18.3.
Screening O=c1oc(-c2ccccc2Cl)nc2ccc(Br)cc12 returned mHTT-CaM PPI inh 0.0 and Pf apPOL block 0.4.
CCCCC(=O)NC(c1ccccc1Cl)c1ccc2cccnc2c1O (configuration not stated) was read as mHTT-CaM PPI inh 99.0* and Pf apPOL block -0.7.
Screening Cc1cc(=O)[nH]c(-n2nc(C3CC3)cc2NC(=O)C2(c3ccc(Cl)cc3)CCCC2)n1 returned mHTT-CaM PPI inh 57.2* and Pf apPOL block -71.3.
Screening Cc1ccc(C2=NN(C(=O)CN(C)C(=O)C(C)C)C(c3ccc(F)cc3)C2)cc1C (configuration not stated) returned mHTT-CaM PPI inh 98.5* and Pf apPOL block 2.8.
`CN1C(=O)C2CCCCN2c2ccc(C(=O)N3CCN(c4ccc(Cl)cc4)CC3)cc21` (configuration not stated) gave mHTT-CaM PPI inh 67.8* and Pf apPOL block 1.3.
For COc1cccc(CN2CCc3c(cc(C(=O)NCc4cccnc4)n3C)C2)c1 the results were mHTT-CaM PPI inh 9.3 and Pf apPOL block -4.7.
For O=C1CSC(c2ccc(Br)cc2)N1Cc1ccco1 (configuration not stated) the results were mHTT-CaM PPI inh 1.0 and Pf apPOL block -0.6.
Screening O=C(NCCc1c[nH]c2ccccc12)C(=O)NCCc1c[nH]c2ccccc12 returned mHTT-CaM PPI inh 1.0 and Pf apPOL block 3.5.
`CCS(=O)(=O)c1ccc(CC(=O)Nc2nnc(-c3ccccc3Cl)o2)cc1` gave mHTT-CaM PPI inh 68.2* and Pf apPOL block -8.5.
N#CC1=C(N)SC(N)=C(C#N)C1c1ccncc1 was read as mHTT-CaM PPI inh 2.5.
`O=C(Nc1ccc(N2CCC(C(F)(F)F)CC2)nc1)c1ccc(OC(F)(F)F)cc1` gave Pf apPOL block 0.1.
`CNC(=O)C(=O)Nc1ccc(OC)c(OC)c1` gave mHTT-CaM PPI inh -14.9 and Pf apPOL block -5.6.
For Cc1ccccc1CNS(=O)(=O)c1cc2c(s1)CCN(C(=O)C1CCC1)C2 the results were mHTT-CaM PPI inh 1.6 and Pf apPOL block -2.3.
Cc1ccc(-c2nn(-c3ccccc3)cc2C2SCC(=O)N2Cc2ccccc2)o1 (configuration not stated) was read as mHTT-CaM PPI inh 94.0* and Pf apPOL block 4.5.
`Cn1cc2c3c(cccc31)CN(C(=O)c1ccccc1Br)CC2` gave mHTT-CaM PPI inh 24.7 and Pf apPOL block -2.7.
Screening CCCCN(C)C(=O)c1sc2nc(C)nc(N3CCCCC3)c2c1C returned mHTT-CaM PPI inh -7.0 and Pf apPOL block -4.5.
For Clc1nc(NCc2ccco2)nc(Oc2ccccc2)n1 the results were mHTT-CaM PPI inh 53.0* and Pf apPOL block -5.4.
CC(C)CC(=O)N1CCCC1c1nc2cc(-c3ccc(N(C)C)cc3)ccc2o1 (configuration not stated) was read as mHTT-CaM PPI inh 87.3* and Pf apPOL block -7.1.
`CC(C)C1C(=O)N(Cc2cn(CCC3OCCO3)nn2)CCS(=O)(=O)N1Cc1ccc(-c2ccccc2Cl)cc1` (configuration not stated) gave mHTT-CaM PPI inh 66.1* and Pf apPOL block -1.1.
For CCOc1cc(N2CCOCC2)c(OCC)cc1N the results were mHTT-CaM PPI inh 52.7* and Pf apPOL block -6.0.
CC1=CC(=O)C=C/C1=N\OC1=C(O/N=C2\C=CC(=O)C=C2C)C(=O)c2ccccc2C1=O was read as mHTT-CaM PPI inh active and Pf apPOL block 6.1.
`CCC(C)Nc1nc(NCCOC23CC4CC(CC(C4)C2)C3)nc(OCC(F)(F)F)n1` (configuration not stated) gave mHTT-CaM PPI inh -8.0 and Pf apPOL block -6.0.
Screening CCOc1ccc(NS(=O)(=O)c2ccc3[nH]c4c(c3c2)CCCC4)cc1 returned mHTT-CaM PPI inh 91.4* and Pf apPOL block -0.6.
`CCCCC(C(=O)O)n1c(O)c(C=C2C=Nc3ccccc32)sc1=S` (configuration not stated) gave mHTT-CaM PPI inh 99.5* and Pf apPOL block 24.9.
For COCC(=O)Nc1nn(C)c2c1CC(C)C(=O)N2 (configuration not stated) the results were mHTT-CaM PPI inh -14.0 and Pf apPOL block -1.4.
Screening CCOc1ccccc1NC(=O)c1ccccc1[N+](=O)[O-] returned mHTT-CaM PPI inh -5.2 and Pf apPOL block -6.1.
CCOc1ccc(C(=O)NCc2ccc(F)cc2)cc1 was read as mHTT-CaM PPI inh -9.3 and Pf apPOL block 0.7.
For COc1ccc(OC)c(NC(=O)c2c(NCc3cccnc3)sc3c2CCC3)c1 the results were mHTT-CaM PPI inh 81.0* and Pf apPOL block -14.2.
`Cc1nc(-c2nnc(NC(=O)Cc3ccc4c(c3)OCO4)o2)cs1` gave mHTT-CaM PPI inh 42.7 and Pf apPOL block 6.5.
Screening COc1ccc(/C=C2\SC(=O)N(CN3CCCCC3)C2=O)c(OC)c1 returned mHTT-CaM PPI inh 6.0 and Pf apPOL block -8.8.
`Cc1ccccc1Cc1c(C)nc2c(C(=O)NCCc3ccccc3)cnn2c1C` gave mHTT-CaM PPI inh 51.0* and Pf apPOL block -4.8.
For CC(C)n1c2ccc(Br)cc2c2nc3ccccc3nc21 the results were mHTT-CaM PPI inh -5.0 and Pf apPOL block 81.6*.
Screening CC(C)CN1C(=O)CCc2cc(NC(=O)c3ccc4c(c3)OCO4)ccc21 returned mHTT-CaM PPI inh 4.9 and Pf apPOL block -6.2.
For CC(C)(C)n1nc2c(c1NC(=O)CCc1ccccc1)CSC2 the results were mHTT-CaM PPI inh 3.0 and Pf apPOL block 0.5.
`Cc1ccc(O)c2nc(/C=C/c3ccccc3N)ccc12` gave mHTT-CaM PPI inh 52.7* and Pf apPOL block -0.5.
